This passage reports Potency results from PubChem BioAssay (NCATS).

Structures are written as SMILES. Where “and” joins values, the source holds several entries; their conditions need not be identical. Equal entries are not always repeated. Results filed as inconclusive are left out. A call without a number means that no potency is given here. Calls of active or inactive are those of the source. The call rests on the fitted dose curve; in most records, active means well fitted cell-killing curve with a large enough effect; inconclusive means small, poorly fitted or top-dose-only effect, or effect the other way; inactive means flat fitted curve, though single readings scatter.
Potency means the concentration at half of the fitted maximal effect.

The experiment in a line: qHTS assay for cell viability of the p53RE-bla HCT-116 cell line (AID 743292). Further: nearly all actives have a fitted effect of over 55% in size. The note with it: p53RE-bla HCT-116 viability, ATP luminescence, 16 h; series mostly up to 95 µM. The source says:
U.S. Tox21 Program National Center for Advancing Translational Sciences [NCATS] NIH Chemical Genomics Center [NCGC] U.S. Environmental Protection Agency [EPA] National Institutes of Environmental Health Sciences [NIEHS] National Toxicology Program [NTP] U.S. Food and Drug Administration [FDA] Tox21 Assay Overview: The CellTiter-Glo Luminescent Cell Viability Assay (Promega, Madison, WI) is a homogeneous method to determine the number of viable cells in culture based on quantitation of the ATP present, which signals the presence of metabolically active cells. This cell viability assay was used to screen environmental chemicals in the CellSensor p53RE-bla HCT-116 cell line (Invitrogen).
Tox21 Assay Protocol Summary: Cell viability after compound treatment was measured using a luciferase-coupled ATP quantitation assay (CellTiter-Glo viability assay, Promega, Madison, WI) in CellSensor p53RE-bla HCT-116 cell line (Invitrogen). Total intracellular ATP content corresponds to the number of metabolically competent cells after compound treatment. The cells were dispensed at 4,000 cells/5 uL/well in 1,536-well white/solid bottom assay plates using a Flying Reagent Dispenser (Aurora Discovery, San Diego, CA). The cells were incubated for 5 h at 37 C, followed by the addition of 23 nL of compounds dissolved in DMSO, positive controls or DMSO only using a pintool work station (Kalypsys, San Diego, CA). The assay plates were incubated for 16 h at 37 C, followed by the addition of 5 uL/well of CellTiter-Glo reagent. After 30 min incubation at room temperature, the luminescence intensity of the plates was measured using a ViewLux plate reader (PerkinElmer, Shelton, CT).
(In general: In qHTS, concentration-response curves come from the screen itself.)
In the case of `C=Cc1ccccc1Cl`, the Potency entry was “inactive”. Regarding `Cc1cccc(O)c1`, the Potency result was “inactive”. Next, `C=CC(=O)OCCOCCOCCOCCOC(=O)C=C`: “inactive”; `CCO[Si](CCCN)(OCC)OCC`: “inactive”. Consider `C[C@H](CCC(=O)O)[C@H]1CC[C@H]2[C@@H]3CC[C@@H]4C[C@H](O)CC[C@]4(C)[C@H]3CC[C@]12C`, for which the Potency was 31.6 µM (active) and 35.5 µM (active). For the molecule `CCCCCCCCCCCC(=O)O`, the Potency entry is “inactive”. With `O=C(O)CCCCCCCCC(=O)O` the entry was “inactive”; with `O=C(O)CC(C(=O)O)C(CC(=O)O)C(=O)O` (stereo not given), “inactive”. With `CCCN(CCC)C(=O)SCC` the entry was “inactive”. As for `CCCCCCCCOC(=O)c1cc(O)c(O)c(O)c1`, the Potency result was “inactive”. With `Cc1cccc([N+](=O)[O-])c1C` the entry was “inactive”. With `CN(C)C=O` the entry was “inactive”; with `Cc1ccccc1C`, “inactive”.

Regarding `COC(=O)c1ccc(C)cc1`, the Potency result is “inactive”. For `O=C(Nc1ccccc1)c1ccccc1O`, the Potency entry was “inactive”.

With `CC1(C)S[C@@H]2[C@H](NC(=O)COc3ccccc3)C(=O)N2[C@H]1C(=O)O`, the Potency result is “inactive”. Next, `c1ccccc1`: “inactive”. For the molecule `COC(=O)CCCCC(=O)OC`, the Potency entry is “inactive”. Next, `O=C(O[C@@H]1Cc2c(O)cc(O)cc2O[C@@H]1c1cc(O)c(O)c(O)c1)c1cc(O)c(O)c(O)c1`: “inactive”. With `Nc1ccc(Cl)cc1Cl`, the Potency entry is “inactive”. With `O=C(O)c1ccccc1C(c1ccc(O)cc1)c1ccc(O)cc1` the entry was “inactive”; with `Clc1cc(Cl)c(Cl)c(Cl)c1Cl`, “inactive”; with `O[C@@H]([C@H](O)[C@@H](O)CBr)[C@@H](O)CBr`, “inactive”.

For `Cc1ccc(N)c([N+](=O)[O-])c1`, the Potency entry was “inactive”. Next, `CC(C)=CCCC(C)CCO` (stereo not given): “inactive”; `CC12CCC(CC1=O)C2(C)C` (stereo not given): “inactive”; `CCCCCCCCCCCCCCC1CO1` (stereo not given): “inactive”.

Regarding `C=C(C)C1CC=C(C)C(O)C1` (stereo not given), the Potency entry was “inactive”. With `COC(=O)c1ccc(C=O)cc1` the entry was “inactive”; with `Cc1ccc([N+](=O)[O-])cc1N`, “inactive”. Next, `c1ccc2c(c1)c1cccc3ccc4cccc2c4c31`: “inactive”. With `C=CC(C)(CCC=C(C)C)OC(C)=O` (stereo not given) the entry was “inactive”; with `O=C(O)c1ccc(O)cc1O`, “inactive”.

`CCO`: the Potency result is “inactive”. Next, `CCCCOCCO`: “inactive”. On to `O=C1CCc2ccccc2O1`, for which the Potency result is “inactive”.

`OCCNCCO`: the Potency entry is “inactive”. Next, `COc1cc(/C=C/c2ccccc2)oc(=O)c1`: “inactive”; `Cc1c(N=C=O)cccc1N=C=O`: “inactive”; `Cc1ccc([N+](=O)[O-])c(C)c1`: “inactive”.
